Rows were chosen to be rich in hits. Some 11% of all compounds tested hit in one or more screens of this group.
NPR1 antag: Natriuretic polypeptide receptor (hNpr1) antagonism - Primary qHTS | hit rate 1.6% among 76,000 | HEK293 hNpr1 GloSensor cGMP, ANP-stimulated luminescence | Potency, µM (doses to about 46.3 µM), for inactives: at the highest dose activity change, negative = inhibition, hits mostly inhibitors | Atrial natriuretic peptide receptor 1 (Homo sapiens), P16066; calls by dose curve; further: on the % scale 0 is the no-effect control and ±100 the full control effect; nearly all actives have a fitted effect of over 60% in size
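Compound pre-incubated 30 min at room temperature on GloSensor-loaded HEK293 cells stably carrying hNpr1 and the pGS-40F cGMP biosensor. Stimulation uses hNppA at 0.1 nM final; luminescence is taken at baseline and 20 min post-agonist.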
3T3 cytotox: Cytotoxic Profiling in NIH 3T3 Cell Line of Diverse Libraries Using Quantitative High-Throughput Screening; Potency, µM (top dose mostly 96.7 µM), without a hit: at the top dose activity change, negative = cytotoxicity, hits mostly inhibitors; NIH 3T3 viability, CellTiter-Glo ATP luminescence, 48-72 h; hit rate 4.3% among 94,000; AID 1345082, 2018; further: on the % scale 0 is the no-effect control and ±100 the full control effect; nearly all actives have a fitted effect of over 55% in size
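Mouse fibroblast NIH 3T3 cells, 400 per well, received compound via pintool and were incubated for 48 or 72 hr prior to CellTiter-Glo ATP luminescence measurement.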
FLuc inh: Firefly luciferase inhibition profiling of diverse chemical library using quantitative high-throughput screening; Luciferin 4-monooxygenase (Photinus pyralis), P08659; purified P. pyralis luciferase, luminescence, biochemical; Potency, µM (top dose mostly 115 µM), most hits filed as inhibitors; hit rate 2.5% among 76,000; further: on the % scale 0 is the no-effect control and ±100 the full control effect; nearly all actives have a fitted effect of over 65% in size
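Inhibitors were tested against purified firefly luciferase in a biochemical, low-substrate format (both substrates at 10uM) and luminescence measured with a CCD imager.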
HEK293 tox: Cytotoxic Profiling in HEK 293 Cell Line of Diverse Libraries Using Quantitative High-Throughput Screening; hit rate 6.6% among 94,000; HEK 293 viability, ATP luminescence (CellTiter-Glo), 48-72 h; Potency, µM (highest dose often 115 µM), for inactives: top-dose activity change, negative = cytotoxicity, most hits filed as inhibitors; AID 1345083, 2018; further: on the % scale 0 is the no-effect control and ±100 the full control effect; nearly all actives have a fitted effect of over 60% in size
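HEK 293 cells seeded at 250 cells/well were exposed to compound for 48 or 72 hr at 37 degree Celsius. Viability taken as ATP content by CellTiter-Glo luminescence.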
NPR1 antag cnf: Natriuretic polypeptide receptor (hNpr1) antagonism - Confirmation; HEK293 hNpr1 cGMP GloSensor luminescence, ANP-stimulated; hit rate 76% among 1,400; shares compounds with NPR1 antag; Potency, µM (series often up to 57.6 µM), for inactives: at the highest dose activity change, negative = inhibition, hits mostly inhibitors; calls by dose curve; further: nearly all actives have a fitted effect of over 70% in size
Npr2 selectivity: Natriuretic polypeptide receptor (hNpr2) antagonism - Subtype selectivity assay. shares compounds with NPR1 antag. hit rate 67% among 1,400. HEK293 hNpr2 GloSensor cGMP luminescence, CNP-stimulated. AID 1347046, 2019. Potency, µM (highest dose often 57.6 µM), for the others: at the highest dose activity change, negative = inhibition, most hits filed as inhibitors; calls by dose curve; further: nearly all actives have a fitted effect of over 70% in size
Target sequence (P20594 whole entry, looked up): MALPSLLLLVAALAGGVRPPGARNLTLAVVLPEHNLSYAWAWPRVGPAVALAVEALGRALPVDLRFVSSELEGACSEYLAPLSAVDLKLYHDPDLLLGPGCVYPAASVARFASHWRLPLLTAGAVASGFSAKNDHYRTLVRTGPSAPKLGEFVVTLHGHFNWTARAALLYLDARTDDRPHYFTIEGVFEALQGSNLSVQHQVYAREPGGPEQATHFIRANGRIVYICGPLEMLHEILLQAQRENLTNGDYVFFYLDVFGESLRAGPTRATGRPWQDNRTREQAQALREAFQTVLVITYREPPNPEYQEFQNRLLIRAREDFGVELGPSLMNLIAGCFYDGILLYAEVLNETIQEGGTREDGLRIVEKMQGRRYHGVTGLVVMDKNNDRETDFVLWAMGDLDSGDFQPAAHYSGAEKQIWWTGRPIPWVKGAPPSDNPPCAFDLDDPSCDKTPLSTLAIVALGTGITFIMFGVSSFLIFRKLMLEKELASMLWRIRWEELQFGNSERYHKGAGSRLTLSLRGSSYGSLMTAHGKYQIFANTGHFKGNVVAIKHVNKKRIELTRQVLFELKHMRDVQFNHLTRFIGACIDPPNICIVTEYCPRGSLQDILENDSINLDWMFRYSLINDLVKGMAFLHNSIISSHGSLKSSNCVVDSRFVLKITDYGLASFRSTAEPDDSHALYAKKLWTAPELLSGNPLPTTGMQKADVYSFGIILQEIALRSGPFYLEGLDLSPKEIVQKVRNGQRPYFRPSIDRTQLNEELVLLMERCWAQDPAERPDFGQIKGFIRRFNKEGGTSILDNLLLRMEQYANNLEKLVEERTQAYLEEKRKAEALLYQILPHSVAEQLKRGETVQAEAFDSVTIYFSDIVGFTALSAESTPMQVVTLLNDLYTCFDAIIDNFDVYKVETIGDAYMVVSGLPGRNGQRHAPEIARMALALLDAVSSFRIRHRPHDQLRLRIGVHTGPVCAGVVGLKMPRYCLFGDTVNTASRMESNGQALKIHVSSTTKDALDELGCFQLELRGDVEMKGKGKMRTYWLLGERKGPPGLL
FLuc inh counter: Natriuretic polypeptide receptor (hNpr1) antagonism - Confirmation firefly luciferase (FLuc) inhibition counterscreen | shares compounds with NPR1 antag | purified FLuc enzyme, luminescence, Km substrate | Potency, µM (series often up to 57.6 µM), for the others: at the top dose activity change, negative = inhibition, hits mostly inhibitors | hit rate 0.7% among 1,400; further: 0% is about no effect
GloSensor ctrl: Natriuretic polypeptide receptor (hNpr1) antagonism - Counterscreen GloSensor control cell line | shares compounds with NPR1 antag | Potency, µM (series often up to 57.6 µM), without a hit: top-dose activity change, negative = inhibition, usual class: inhibitors | HEK293 GloSensor cGMP, SNP-stimulated, luminescence | hit rate 69% among 1,400; calls by dose curve; further: on the % scale 0 is the no-effect control and ±100 the full control effect; nearly all actives have a fitted effect of over 70% in size
Starred values were filed as active, the others as inactive; [ ] = dose if it differs, or a comment. Unless noted, the call rests on the fitted dose curve; in most records, active means well fitted curve in the direction sought with a large enough effect; inconclusive means small, poorly fitted or top-dose-only effect, or another doubt; inactive means no such curve, though single readings can be large; an effect the other way counts as inactive or inconclusive. Potency means the concentration at half of the fitted maximal effect.

For COc1ccc(C2Cn3nnc(C(=O)N4CCN(C(=O)CCc5ccccc5)CC4)c3CO2)cc1 (stereo not drawn) the results were NPR1 antag inconclusive, 3T3 cytotox -27%, FLuc inh inactive, HEK293 tox inconclusive, NPR1 antag cnf 24µM*, Npr2 selectivity inconclusive, FLuc inh counter 2% and GloSensor ctrl 22µM*.
Screening O=C(Cn1nc2c(cc1=O)CCCCC2)N1CCN(Cc2ccccc2Cl)CC1 returned NPR1 antag 4%, 3T3 cytotox -16%, FLuc inh inactive and HEK293 tox inconclusive.
`O=C(CCCc1c[nH]c2ccccc12)N1CCC(c2noc(COc3ccc(F)cc3)n2)CC1` gave NPR1 antag 11µM*, 3T3 cytotox inconclusive, FLuc inh inactive, HEK293 tox inconclusive, NPR1 antag cnf 22µM*, Npr2 selectivity 24µM*, FLuc inh counter 3% and GloSensor ctrl 17µM*.
CC(C)CCNC(=O)c1ccc2c(c1)CC(=O)N2Cc1ccc(F)cc1 was read as NPR1 antag 0%, 3T3 cytotox inconclusive, FLuc inh inactive and HEK293 tox inconclusive.
For O=C(C1CCCCN1Cc1ccc(-c2cccs2)cc1)N1CCC(c2ccccc2)CC1 (stereo not drawn) the results were 3T3 cytotox inconclusive and HEK293 tox -28%.
COc1ccc(CC(=O)N2CCN(C(=O)c3nc4cccnc4n(C4CC4)c3=O)CC2)cc1 was read as 3T3 cytotox -13% and HEK293 tox 4%.
CC(C)C1=NOC2(CCN(Cc3ccc(C(F)(F)F)cc3)CC2)C1 was read as NPR1 antag 11µM*, 3T3 cytotox inconclusive, FLuc inh inactive, HEK293 tox inconclusive, NPR1 antag cnf 25µM*, Npr2 selectivity 31µM*, FLuc inh counter 1%[86.2 µM] and GloSensor ctrl 20µM*.
For O=C(NCc1ccc(Cl)cc1)C1CCN(c2cc(C(F)(F)F)ncn2)CC1 the results were NPR1 antag 11µM*, 3T3 cytotox inconclusive, FLuc inh inactive, HEK293 tox inconclusive, NPR1 antag cnf 19µM*, Npr2 selectivity 19µM*, FLuc inh counter 1% and GloSensor ctrl 15µM*.
COCCn1cnc2ccc(Nc3ccc(C(F)(F)F)cc3)nc2c1=O was read as NPR1 antag -13%[70.6 µM], 3T3 cytotox inconclusive, FLuc inh inactive and HEK293 tox inconclusive.
`CN(Cc1ccc(F)cc1)c1ccc2ncc(Nc3ccnc(N4CCOCC4)c3)n2n1` gave NPR1 antag 10µM*, 3T3 cytotox inconclusive, FLuc inh inactive, HEK293 tox inconclusive, NPR1 antag cnf 25µM*, Npr2 selectivity 16µM*, FLuc inh counter -3%[86.2 µM] and GloSensor ctrl 18µM*.
O=C(c1ccc(F)c(Cl)c1)N1CCN(c2cc(-c3ccccc3)[nH]n2)CC1 was read as NPR1 antag -29%, 3T3 cytotox inconclusive, FLuc inh inactive and HEK293 tox inconclusive.
Cc1nc2c(c(-c3ccc(O)cc3)n1)CN(Cc1cccc3ccccc13)CC2 was read as NPR1 antag -16%, 3T3 cytotox inconclusive, FLuc inh inactive, HEK293 tox inconclusive, NPR1 antag cnf -21%, Npr2 selectivity -13%[86.2 µM], FLuc inh counter -1%[86.2 µM] and GloSensor ctrl inactive.
Screening O=C(c1ccc(F)cc1Cl)N1CCC(Cc2nc(-c3ccc(F)cc3)no2)CC1 returned NPR1 antag 3.2µM*, 3T3 cytotox inconclusive, FLuc inh inactive, HEK293 tox 32µM*, NPR1 antag cnf 3.1µM*, Npr2 selectivity 3.1µM*, FLuc inh counter 4% and GloSensor ctrl 3.1µM*.
`Cc1ccc(F)c(C(CC(=O)NCc2ccco2)c2c[nH]c3ccc([N+](=O)[O-])cc23)c1` (stereo not drawn) gave NPR1 antag -29%, 3T3 cytotox 32µM*, FLuc inh inactive, HEK293 tox 40µM*, NPR1 antag cnf inconclusive, Npr2 selectivity inconclusive, FLuc inh counter 3% and GloSensor ctrl inconclusive.
`COCc1ccc2c(c1)c(OC(C)(C)C(=O)N1CCN(CCO)CC1)nn2Cc1ccccc1` gave NPR1 antag -12%, 3T3 cytotox inconclusive, FLuc inh inactive and HEK293 tox inactive.
Screening Cc1ccc(-c2cc(C(=O)NCc3cccc(Cl)c3)nn3cnnc23)cc1 returned 3T3 cytotox -5% and HEK293 tox -7%.
`COc1cccc(F)c1-c1ncc2c(n1)OCCN(c1cccc(C(F)(F)F)c1)C2=O` gave NPR1 antag 4%[70.6 µM], 3T3 cytotox inconclusive, FLuc inh inactive and HEK293 tox inconclusive.
CNC(=O)c1cc(C)nc2onc(C3CCCN(C(=O)Cc4ccccn4)C3)c12 (stereo not drawn) was read as 3T3 cytotox -6% and HEK293 tox inactive.
`CCc1noc(CC2CCOC3(CCN(S(=O)(=O)c4ccc(C(C)C)cc4)CC3)C2)n1` (stereo not drawn) gave NPR1 antag 10µM*, 3T3 cytotox inconclusive, FLuc inh inactive, HEK293 tox inconclusive, NPR1 antag cnf 17µM*, Npr2 selectivity 19µM*, FLuc inh counter -2% and GloSensor ctrl 12µM*.
